Hit rate of the full screen: of about 52,000 compounds, about 1,700 (3.3%) were called active. This excerpt belongs to a sample that is enriched for actives. A number with no mark means an inactive call. No stated cut-off is given here; in the data, active means survival mostly below about 52% (no sharp cut-off); inactive means mostly above about 56%.

The test deals with Wild type. The experiment in a line: growth inhibition of S. aureus wild type versus tarO mutant, primary screen, teichoic acid synthesis inhibitors, RN4220, OD600 (AID 463173). The note with it: S. aureus RN4220 wild type/DeltatarO growth, OD600, 18 h, active compounds read low, screened at 18.75 µg/mL (by protocol).
For `Cc1ccc(C)c(N2CCN(C(=O)Cn3cnc4nc5c(cc4c3=O)CCCC5)CC2)c1`, the survival is 76%.

For the molecule `CC(C)Cn1c(/C=C/c2ccc(F)cc2)nc2ccccc21`, the survival is -12% (active).

Turning to `CCOc1ccc(-n2cc(-c3ccccc3)c3c(NCCc4ccccc4)ncnc32)cc1`, the survival is 74%.

Take `Cc1ccc(CCNC(=O)c2c(C)nn(-c3ccc(F)cc3)c2-n2cccc2)cc1`: the survival is 60%.

In the case of `CCN(CCCNC(=O)CN1N=C(c2ccccc2)CCC1=O)c1ccccc1`, the survival is -6% (active).

On to `CSc1nnc(COc2ccc(Cl)cc2)n1C`, for which the survival is 101%.

As to `Cc1cc(C(=O)Nc2cccc(C)c2C)c2c(C)nn(-c3cccc(F)c3)c2n1`, the survival is 73%.

As for `Cc1ccc(CC(=O)N(Cc2nc(-c3ccc(C)cc3)no2)C(C)C)cc1`, the survival was -1% (active).

Take `Cc1ccc2nc(N3CCN(c4ccccc4)CC3)c3nnnn3c2c1`: the survival is 78%.

In the case of `CC(=O)Nc1cc(-n2cnnn2)ccc1C`, the survival is 98%.

Regarding `COc1ccc(-n2c(=O)c3c(c4cc(OC)ccc4n3C)n(CC(=O)NCC3CCCO3)c2=O)cc1` (centres undefined), the survival is 83%.

Turning to `Cc1sc2c(c1C)c(=O)n(CCc1ccccc1)c(=O)n2Cc1ccc(C(C)(C)C)cc1`, the survival is 85%.

For the molecule `COC(=O)Cn1c(C(O)c2ccccc2)nc2ccccc21` (centres undefined), the survival is 97%.

In the case of `Cc1ccc(OCCCCn2c(CCNC(=O)C(C)(C)C)nc3ccccc32)cc1`, the survival was 76%.

As to `CC(C)c1ccc(NC(=O)CN2C(=O)CSc3ccc(S(=O)(=O)N4CCCC4)cc32)cc1`, the survival is 91%.

`CCCOC(=O)CSc1ncnc2sc3c(c12)CCC(C)C3` (centres undefined): the survival was 7% (active).

`COc1ccc(O)c(C2Nc3ccccc3-n3c(-c4ccccc4)c4c(=O)n(C)c(=O)n(C)c4c32)c1` (centres undefined): the survival was -6% (active).

On to `CCSc1oc(-c2cccs2)nc1S(=O)(=O)c1ccc(Br)cc1`, for which the survival is 51%.

On to `COCCCNC(=O)CCn1c(=O)c2ccccc2n(CC(=O)Nc2c(C)cc(C)cc2C)c1=O`, for which the survival was 84%.

As for `Cc1ccc(N2CCN(C(=O)c3c(C)oc4ncnc(N5CCOCC5)c34)CC2)c(C)c1`, the survival is 83%.

Take `COC(=O)c1sc(-c2ccccc2)cc1NC(=O)Nc1ccc(F)cc1`: the survival is 13% (active).

Take `COc1ccc(-c2noc(-c3ccc(N4CCC(C)CC4)c([N+](=O)[O-])c3)n2)cc1OC`: the survival is 89%.

As for `COc1ccc(Nc2nc(-c3ccccc3)c3cc(Br)ccc3n2)cc1`, the survival was 37%.

For `O=C(Nc1cccc(C(F)(F)F)c1)c1ccc2snnc2c1`, the survival is 118%.

For `CCOc1ccc(CNC(=O)C2CCN(S(=O)(=O)N3CCC(C)CC3)CC2)cc1OC`, the survival was 84%.

Consider `COCCCN1C(=O)c2[nH]nc(-c3ccccc3O)c2C1c1ccc(OC)cc1` (centres undefined), for which the survival is 85%.

As for `Cn1c(-c2ccc(NC(=O)c3ccccc3)cc2)n[nH]c1=S`, the survival is 113%.

Take `COc1ccc(Nc2nn(-c3ccc(OC(F)(F)F)cc3)nc2C(C)=O)cc1`: the survival was 95%.

For the molecule `CCOC(=O)c1ccc(Nc2cc(-c3ccccc3)nc(C)n2)cc1`, the survival was 83%.

For the molecule `Cc1cccc(NC(=O)Cn2nnc(C(=O)NCc3cccs3)c2N)c1`, the survival was 89%.

Take `Nc1ccc2nc(SCCOc3ccccc3)sc2c1`: the survival is 108%.

Take `CCc1ccc(NC(=O)C(=O)NCC(c2cccnc2)N2CCN(C)CC2)cc1` (centres undefined): the survival was 111%.

In the case of `COc1ccccc1N1CCN(C(=O)c2cc(-c3ccc(F)cc3)on2)CC1`, the survival is 73%.

In the case of `CCc1nn2c(=O)cc(COC(=O)c3cccc(NC(=O)COc4ccccc4F)c3)nc2s1`, the survival was 124%.

Consider `Cc1cccc(N2CC(c3nc4ccccc4n3CCC3CCCCC3)CC2=O)c1` (centres undefined), for which the survival is 44%.

As for `CCOC(=O)c1cnc(N2CCN(c3ccc(C)cc3C)CC2)c2ccccc12`, the survival is 112%.

For the molecule `Cc1nn(C(C)(C)C)c(OC(=O)c2c(F)cccc2F)c1Sc1ccccc1`, the survival is 117%.

Take `COc1ccc(-c2noc(COc3ccc(Br)cc3C)n2)cc1OC`: the survival was 11% (active).

As to `CCOC(=O)c1cccnc1SCC(=O)N(CC)c1cccc(C)c1`, the survival was 70%.

As for `CCOC(=O)CSc1nc2c([nH]c3ccccc32)c(=O)n1-c1ccc(OCC)cc1`, the survival is 80%.

As for `O=C(NCc1ccc(Cl)cc1)C(=O)NCC(c1ccco1)S(=O)(=O)c1cccs1` (centres undefined), the survival was 76%.

With `CCc1ccc(NC(=O)c2ccc3c(c2)nnn3CC)cc1`, the survival is -6% (active).

In the case of `CCOc1ccc(Nc2c(S(=O)(=O)c3ccc(Cl)cc3)cnc3ccc(OC)cc23)cc1`, the survival is 88%.

As to `Cc1ccc2nc(Cl)c3cc(C(=O)NCCCN(C)Cc4ccccc4)sc3c2c1`, the survival is -3% (active).

Take `CCn1c2ccccc2c2cc(CN3CCN(Cc4ccco4)CC3)ccc21`: the survival is 104%.

As to `Cc1[nH]n2c(=O)cc(-c3ccc(Cl)cc3)nc2c1-c1ccccc1`, the survival is -17% (active).

For `CCOC(=O)c1cnc2c(C)cc(C)cc2c1NCCN1CCOCC1`, the survival is 53%.

On to `Cc1cc(C)cc(NC(=O)c2cccc3c2C(=O)N(C2CCCCC2)C3)c1`, for which the survival is 42%.

Take `COc1ccccc1NC(=O)c1sc2nc(C)c(C(=O)Nc3ccc(C)cc3C)c(-c3ccccc3Cl)c2c1N`: the survival is 139%.

Turning to `CCC(=O)C1=C(c2ccc(OC)c(OC)c2)N(C(=O)CC)n2c(CC)nnc2S1`, the survival is 55%.

`Cc1ccccc1C(=O)NC1CCN(CC(=O)NC2CCCCC2)CC1`: the survival is 98%.

With `CCOc1ccc(OCC)c(NS(=O)(=O)c2ccc3[nH]c(=O)ccc3c2)c1`, the survival was 0% (active).

Turning to `COc1cccc(NS(=O)(=O)c2ccc3[nH]cc(C(=O)NCCc4ccc(C)cc4)c(=O)c3c2)c1`, the survival was 124%.

On to `COCCn1c(Cc2ccccc2)nnc1SCC(=O)N(C)C`, for which the survival is 100%.

Turning to `O=C(Cn1c(=O)oc2ccccc21)NCc1cccc(Cl)c1`, the survival was 78%.

Turning to `CCOc1ccc(CCNC(=O)c2cnc3c(-c4ccc(F)cc4)c(C)nn3c2C)cc1`, the survival is 85%.

Take `COC(=O)c1cccc(S(=O)(=O)N2CCC(NC(=O)Nc3cccc(F)c3)CC2)c1`: the survival is 110%.

Consider `Cc1oc(-c2ccc(Cl)cc2)nc1CS(=O)CC(=O)N1CCN(c2cccc(C(F)(F)F)c2)CC1` (centres undefined), for which the survival was 80%.

As for `CCC(C(=O)NCCc1ccc(Cl)cc1)n1ccc2cc(S(=O)(=O)N3CCCCC3)ccc21` (centres undefined), the survival is 101%.

For the molecule `O=C(NCCc1csc(-c2cccc(F)c2)n1)c1ccco1`, the survival is 69%.

With `Cc1cccc(-n2c(Cc3ccccc3)nnc2SCc2nc(-c3cccs3)no2)c1`, the survival is 63%.

`CC(=O)N1c2c(cc(Br)cc2S(=O)(=O)Nc2ccc(OC(F)(F)F)cc2)CC1C` (centres undefined): the survival was 105%.

On to `O=S1(=O)C=C(Sc2nnnn2-c2ccccc2)c2ccccc21`, for which the survival is -1% (active).

With `CC(C)Cn1c(=O)c2ccccc2n2c(CCC(=O)N3CCN(c4ccccc4)CC3)nnc12`, the survival is 127%.

For the molecule `COc1ccc(Nc2cc(C(=O)NCc3ccccc3OC)c3ccccc3n2)cc1`, the survival was -6% (active).

Take `N#Cc1ccccc1CSc1nnc(-c2ccc(Br)cc2)o1`: the survival is 73%.

As to `CCOc1cc(Cl)c(S(=O)(=O)n2ccnc2)cc1Cl`, the survival was 74%.

Regarding `O=C(CCSCc1ccc(Cl)cc1)NCc1ccc(F)cc1Cl`, the survival was 79%.

In the case of `Cc1ccc(NC(=O)C2C3C=CC4(O3)C2C(=O)N(c2ccccc2F)C4C(=O)NC2CCCC2)cc1` (centres undefined), the survival is 84%.

On to `CC(=O)c1cc2c(cc1N/C(=N/S(=O)(=O)c1ccc(C)cc1)c1ccccc1)OCO2`, for which the survival was 88%.

In the case of `Cc1ccc(C)c(N2CCN(S(=O)(=O)c3ccc4[nH]c5c(c4c3)CCCCC5)CC2)c1`, the survival is 89%.

As to `CC(C)(C)C1CCc2c(sc(NC(=O)CCC(=O)O)c2C(=O)Nc2ccccc2C(F)(F)F)C1` (centres undefined), the survival was 1% (active).

Consider `COc1ccc(CC(=O)NCc2ccc3c(c2)CCN3C(C)=O)cc1OC`, for which the survival was 78%.

Turning to `CCOc1ccc(NS(=O)(=O)c2ccc3[nH]cc(C(=O)N(C)Cc4ccccc4)c(=O)c3c2)cc1`, the survival was 1% (active).

As to `Fc1ccc(Nc2nc3nonc3nc2Nc2cccc(C(F)(F)F)c2)cc1`, the survival was -1% (active).

Regarding `COc1cccc(CC(=O)NCc2ccc3c(c2)CCN3C(C)=O)c1`, the survival is 71%.

For the molecule `COc1ccc(-c2cc(C(F)(F)F)nc(SCC(=O)NCc3ccc(OC)c(OC)c3)n2)cc1`, the survival is 97%.

As for `O=C(NCc1ccccc1)c1nc[nH]c1C(=O)NCc1ccccc1`, the survival was 123%.

For `O=C(Nc1ccc(Cl)c(C(F)(F)F)c1)C1CCN(S(=O)(=O)c2cccc3nonc23)CC1`, the survival was 90%.

On to `O=C1S/C(=C\c2ccccc2)C(=O)N1CN1CCOCC1`, for which the survival is 125%.

For `CCOC(=O)CN(Cc1ccccc1)C(C(=O)NC1CCCCC1)c1ccc(OC)cc1` (centres undefined), the survival was 20%.

Take `COC(=O)c1ccccc1NC(=O)C1=C(C)C(=O)OC12CCC(C)CC2` (centres undefined): the survival is -6% (active).

For `COc1cccc(C(=O)c2cn(CC(=O)NCCc3ccccc3)c3nc(C)ccc3c2=O)c1`, the survival is 64%.

As for `Cn1cnc(S(=O)(=O)N2CCCC(C(=O)Nc3ccc(OC(F)(F)F)cc3)C2)c1` (centres undefined), the survival is 19%.

`O=C1c2[nH]nc(-c3ccccc3O)c2C(c2ccc(F)cc2)N1CCO` (centres undefined): the survival is 81%.

For `COc1ccc(OC)c(CCNC(=O)c2cc3cccc4c3n2CCS4)c1`, the survival is 71%.

As to `CCN1CCN(c2ncc3c(n2)CCN(Cc2ccc(Br)s2)C3)CC1`, the survival was 60%.

Take `O=S(=O)(c1ccccc1)c1nc(-c2ccccc2Cl)oc1N1CCCCCC1`: the survival is 14% (active).

For `CC(C)c1ccc(C2c3c(-c4ccccc4O)n[nH]c3C(=O)N2Cc2ccncc2)cc1` (centres undefined), the survival was 106%.

Regarding `CCCNC(=O)CSc1nc(-c2ccccc2)cc(C(F)(F)F)n1`, the survival is 112%.

In the case of `Cc1oc(-c2ccccc2)nc1CSc1nnc(C)n2c1cc1sccc12`, the survival is 83%.

Take `CCc1ccc(Sc2cc(C(=O)NCCCN3CCCC(C)C3)c3ccccc3n2)cc1` (centres undefined): the survival is 71%.

`O=C(CN1C(=O)COc2ccc(S(=O)(=O)N3CCOCC3)cc21)NCc1ccc(Cl)cc1`: the survival is 78%.

As to `Clc1ccccc1CN1CCN(Cc2ccco2)CC1`, the survival was 101%.

Consider `CC(C)(C)OC(=O)N1CCC(c2c(C(=O)NCCN3CCc4ccccc4C3)cnn2-c2ccc(F)cc2F)CC1`, for which the survival was 81%.

On to `CCOC(=O)C1CCCN(C(=O)Cn2ncc3c4ccccc4n(Cc4ccccc4)c3c2=O)C1` (centres undefined), for which the survival is 121%.

Take `COc1cccc(N2CCN(C(=O)c3cnc4c(-c5ccc(F)cc5)c(C)nn4c3C)CC2)c1`: the survival was -6% (active).

As to `O=C(/C=C/c1ccco1)ON1C(=O)c2ccccc2C1=O`, the survival is 117%.

As for `CCOC(=O)c1cc(S(=O)(=O)Nc2ccc(OC)c(Cl)c2)[nH]n1`, the survival is -6% (active).

The values above are taken from PubChem BioAssay AID463173 (ICCB-Longwood Screening Facility, Harvard Medical School, 2010).
